Screening results from PubChem.
Hits are enriched below; roughly 6.1% of the tested compounds scored in any of these assays.
DRD3 agonist – qHTS of D3 Dopamine Receptor Agonist: qHTS | max activation, % | AID 652048, 2013 | 0.58% of 410,000 active | D3R DiscoveRx beta-arrestin cells, luminescence, 90 min | D(3) dopamine receptor (Homo sapiens), P35462; in the data active means max activation above about 30%; further: 0% is about no effect
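Cells at 1500/well, incubated overnight, then treated with pinned compounds (dopamine as control) for 90 min at 37 degrees C. DiscoveRx reagent added for 30 - 60 minutes at room temperature; luminescence read.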
D1 ag – Allosteric Agonists of the Human D1 Dopamine Receptor: qHTS; HEK293 T-REx D1 cells, calcium flux, agonist mode; activation, % at 2 µM; 1% of 360,000 active; AID 504660, 2011; in the data active means activation above about 30%; further: 0% is about no effect
Target sequence (P21728 whole entry, looked up): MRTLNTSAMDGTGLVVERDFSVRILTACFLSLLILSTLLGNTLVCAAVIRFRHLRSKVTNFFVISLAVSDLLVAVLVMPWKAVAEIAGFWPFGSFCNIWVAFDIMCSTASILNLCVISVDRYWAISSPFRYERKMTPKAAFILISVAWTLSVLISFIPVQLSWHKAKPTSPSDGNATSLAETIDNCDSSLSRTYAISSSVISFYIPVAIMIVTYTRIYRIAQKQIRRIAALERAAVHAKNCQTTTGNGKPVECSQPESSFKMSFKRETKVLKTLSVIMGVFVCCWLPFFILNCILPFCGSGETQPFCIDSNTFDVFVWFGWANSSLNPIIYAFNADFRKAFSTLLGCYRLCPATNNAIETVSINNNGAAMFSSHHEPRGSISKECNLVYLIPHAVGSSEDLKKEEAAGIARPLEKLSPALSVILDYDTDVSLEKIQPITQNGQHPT
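Agonism was scored from calcium flux recorded over 180 s (1 read/s) after pintool compound addition, following a 10-cycle baseline. Cells were inducible force-coupled HEK293 TREx D1, plated overnight at 30 C and loaded with no-wash calcium dye.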
D3 antag – qHTS of D3 Dopamine Receptor Antagonist: qHTS; D(3) dopamine receptor (Homo sapiens), P35462; D3R cells, DiscoveRx beta-arrestin luminescence, antagonist mode; active compounds read low; max response, negative = inhibition, %; 2.5% of 360,000 active; in the data active means max response below about -50%; inconclusive means no clear call, values can overlap the other calls; further: on the % scale 0 is the no-effect control and ±100 the full control effect
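Cells plated overnight at 1500 cells/well, then exposed to library compounds with dopamine controls for 90 minutes at 37 degrees C. DiscoveRx reagent added for 30–60 minutes at room temperature; luminescence read, quantitative HTS format.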
D1 antagonist – Antagonist of Human D 1 Dopamine Receptor: qHTS. D(1A) dopamine receptor (Homo sapiens), P21728. HEK293 TREx D1 cells, calcium flux, dopamine EC80; active compounds read low. activity change, negative = inhibition, % at 10 µM. 3.2% of 360,000 active. AID 504652, 2011; in the data active means activity change below about -30%; further: on the % scale 0 is the no-effect control and ±100 the full control effect
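Tetracycline-induced HEK293 Trex D1 cells, force-coupled to calcium, dye-loaded; compounds added and read 180 s, then EC80 dopamine added and calcium flux tracked kinetically another 180 s.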
D1 potentiator – Potentiators of Human D1 Dopamine Receptor: qHTS. HEK293 TREx D1 cells, calcium flux, dopamine EC20 potentiation. AID 504651, 2011. 0.036% of 360,000 active. D(1A) dopamine receptor (Homo sapiens), P21728. potentiation, % at 10 µM; in the data active means potentiation above about 30%; further: 0% is about no effect
Starred values were filed as active, the others as inactive; ? = inconclusive; / = not tested or not shown.

SMILES	DRD3 agonist	D1 ag	D3 antag	D1 antagonist	D1 potentiator
O=[N+]([O-])c1ccccc1C1Nc2cccc3cccc(c23)N1	-20	-1	-104*	10	-3
O=S(=O)(/N=C(/Nc1cc(N2CCOCC2)ncn1)c1ccccc1)c1ccccc1	5	5	2	4	1
O=C(NCCCN1CCOCC1)/C(=C/c1ccc(-c2cccc([N+](=O)[O-])c2)o1)NC(=O)c1ccccc1	-1	/	3	/	/
CN1CCc2c(sc(NC(=O)CSc3ccc(F)cc3)c2-c2nc3ccccc3s2)C1	-21	399*	/	-22	-1
CCc1ccccc1N1CC(c2nnc(NC(=O)c3ccco3)s2)CC1=O (configuration not stated)	-2	0	/	-9	1
OCC[C@@H]1C[C@H](O)[C@@H](O)[C@]2(OCc3ccc(CO)cc32)O1	-15	/	-64*	/	/
Cc1cccc(NC(=O)Cn2nc(C)c3nn(-c4ccc(Cl)cc4)c(C)c3c2=O)c1C	2	-1	/	-11	-2
O=C(N[C@@H](Cc1ccccc1)C(=O)OCc1ccccc1)c1nc[nH]c1C(=O)NCc1ccccc1	5	5	-75*	4	-1
CCN(Cc1ccccc1)C(=O)c1cnn(-c2ccc(F)cc2)c1-n1cccc1	6	5	/	3	-2
CCN(c1ccccc1)S(=O)(=O)c1ccc(C(=O)Oc2ccc(C(C)=O)cc2)cc1	-2	24	3	-38*	-9
CCNC(=S)N(CCc1c(C)[nH]c2ccc(Cl)cc12)Cc1cccnc1	5	6	18	-43*	-6
COc1ccccc1-c1nnc(NC(=O)C(C)C)s1	-2	5	-75*	0	-3
COc1ccc(CNC(=S)Nc2ccc(-c3ccccc3)cc2)cc1	2	13	-7	-27	-7
C=CCNC(=S)NNC(=O)c1cccn(Cc2ccc(Cl)cc2)c1=O	-4	1	-67*	-12	0
CCCc1cc(=O)[nH]c(SCC(=O)N2CC3(C)CC2CC(C)(C)C3)n1 (configuration not stated)	1	2	2	-47*	/
CC/C(=N/N=C(\CC)c1ccccc1)c1ccccc1	4	0	6	-46*	-2
COc1cc(C=C2C(=O)C=CC2=O)ccc1O	-19	/	-136*	/	/
CCn1nc(C)cc1C(=O)N1CCCC(N2CCN(c3cccc(Cl)c3)CC2)C1 (configuration not stated)	/	3	/	-54*	-11
Cc1ccc(NS(=O)(=O)c2ccc(C(=O)NCC(c3ccco3)N3CCCCC3)cc2)cc1 (configuration not stated)	-6	39*	-8	-1	-3
COc1ccc(CN(CCN(C)C)c2ncccn2)cc1	-7	/	/	/	/
Cc1ccc(CNC(=O)c2oc3ccc(S(=O)(=O)N4CCCC(C)C4)cc3c2C)cc1 (configuration not stated)	3	2	/	-5	-1
Cc1cc(/C=N/n2cnnc2)c(C)n1-c1ccc(Cl)cc1	-6	7	1	-9	-7
Cc1ccc(-c2nc3c(C)cccn3c2Nc2ccccc2C)s1	6	3	/	9	-3
CCN(C(=O)Cn1cc(C(=O)c2ccc(F)cc2)c(=O)c2ccc(C)nc21)c1cccc(C)c1	-2	2	/	2	0
CCOc1ccccc1CNc1nc2nc(C)c(CC(=O)OC)c(=O)n2[nH]1	-6	0	/	-3	1
SMILES	DRD3 agonist	D1 ag	D3 antag	D1 antagonist	D1 potentiator
Cc1cc(CC(C)CC(C)(C)C)n(O)c(=O)c1 (configuration not stated) (tested in a mixture with another compound)	8	/	/	/	/
COc1ccc(CCN2C(=O)N(c3ccc(F)cc3)C(=O)C2CC(=O)Nc2ccccc2)cc1 (configuration not stated)	4	-1	/	3	0
CCOc1ccccc1CNC(=O)C1CCN(S(=O)(=O)c2ccc3c(ccn3C)c2)CC1	3	5	/	-17	3
CCOc1ccc(/C=C2\SC(=S)N(CCC(=O)O)C2=O)cc1	2	9	3	11	-6
COCCNC(=O)C1CCCN(C(=O)c2ccc3ccccc3n2)CC1 (configuration not stated)	54*	/	0	/	/
Cc1cccn2c(=O)c(C(=O)NC(C)c3ccccc3)c(O)nc12 (configuration not stated)	-8	1	/	27	3
O=C(NC(Cc1c[nH]c2ccccc12)C(=O)O)c1ccco1 (configuration not stated)	2	5	16	-4	-2
CCc1c(C)c2ccc(O)c(CN3CCN(c4cc(Cl)ccc4C)CC3)c2oc1=O	5	0	/	-4	-1
Fc1ccc(C(NCCc2ccccc2)c2nnc(-c3ccccc3Cl)o2)cc1 (configuration not stated)	-4	23	/	2	-4
O=C(COc1ccccc1F)Nc1ccc(OCc2cc(=O)n3ccccc3n2)cc1	-14	1	/	-6	-1
CCOc1ccc(N(C)C(=O)C2CCN(S(=O)(=O)c3ccc4c(c3)CCCN4C(C)=O)CC2)cc1	7	0	/	-1	-3
COC(=O)C1=NN(C(=O)c2cccc(Cl)c2)C(O)(C(C)(C)C)C1 (configuration not stated)	11	31*	5	-15	-7
Cc1ccc(/C=C/C(=O)Nc2cc(S(=O)(=O)N3CCOCC3)ccc2N2CCOCC2)cc1	-5	8	5	5	/
CC1CCC(NC(=O)C2(C)Cc3ccccc3C(=O)N2Cc2ccccc2Cl)CC1 (configuration not stated)	1	2	/	-22	1
O=S(=O)(c1ccc2c(c1)OCCO2)N1CCN(S(=O)(=O)c2c(Cl)cc(C(F)(F)F)cc2Cl)CC1	/	4	/	-14	2
O=C(Nc1nc2ccccc2n1Cc1ccc(Cl)cc1)c1ccco1	-2	0	-60*	-20	-4
COc1ccc(-c2nc3ccccc3o2)cc1NC(=O)c1ccc(-c2cccc(Cl)c2C)o1	4	-1	/	6	0
O=c1n(Cc2ccc([N+](=O)[O-])cc2)c2ccccc2c2nc(-c3ccccc3)nn12	53*	2	/	-20	-4
CS(=O)(=O)c1ccc(Cl)c(C(=O)NC2CCSc3ccccc32)c1 (configuration not stated)	0	1	-20	-45*	-9
COc1cc(OC)c(NC(=O)c2csc3c2CCC(C)C3)cc1Cl (configuration not stated)	-11	10	/	-3	-2
O=C(NCCCN1CCCC1)c1ccc2c(c1)N(Cc1ccc(F)cc1)C(=O)c1ccccc1S2=O (configuration not stated)	-15	12	?	-1	0
CCC(C)NC(=O)C1CCN(S(=O)(=O)c2ccc3c(ccn3CC)c2)CC1 (configuration not stated)	-9	6	/	-5	-2
Cc1ccc2nc(N(CCCN(C)C)C(=O)c3ccc(S(=O)(=O)N4CCCCCC4)cc3)sc2c1	-23	38*	-24	1	0
CCOC(=O)c1sc2nc(C)nc(NCc3ccc(F)cc3)c2c1C	-5	4	36	3	1
O=C(NCc1ccc(F)cc1)c1cccc(N2CCCS2(=O)=O)c1	-11	1	/	-3	-2
